Among the data in PubChem BioAssay (NCI) are growth values, retold here.

Values joined by “and” are separate entries in the source; they are usually repeats but may differ in a detail not shown here. Equal entries are not always repeated. This is part of a sample that, as a whole, favours compounds with a hit. Of some 83,000 tested, about 20% had one in any assay.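 96-well plates, one dose, 48 hours. Percent growth reported; active if below 10.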 Active and inactive are the calls of the source.

The assay has as its system HL-60(TB) leukemia. The assay is described as follows: NCI-60 one-dose screen, 48 h (100 = growth as untreated, 0 = no growth, -100 = all killed). Conditions: 10 µM unless noted.
For `O=[N+]([O-])c1cccc2ccc(N/N=C/c3ccccc3O)nc12`, the growth was 40.7% (inactive) and 50.5% (inactive).
Consider `O=C1NCc2ccc3c(-c4cccc(Cl)c4)c[nH]c3c21`, for which the growth was -4.05% (active).
For `COc1ccc(C)cc1NC(=O)SC(C)C` the value was 94.7% [100 µM] (inactive); for `N=C(N)c1ccc(-c2ccc(-c3cc(Cl)cc(Cl)c3)o2)o1`, -64% (active).
For `N#CC1C(C#N)C2c3ccccc3C=CN2C1C(=O)c1ccc(Br)cc1` (centres undefined) the value was 101% (inactive); for `O=c1c2cc(F)ccc2sc2c(NCCCNCCO)nc3ccc(Cl)cc3c12`, 45.4% (inactive); for `Cn1cc(-c2cc3c(Nc4ccc(CC(=O)Nc5cc(C(C)(C)C)on5)cc4)ncnc3[nH]2)cn1`, 6.63% (active) and -21.3% (active).
On to `Nc1cccc(Nc2cc(S(=O)(=O)O)c(N)c3c2C(=O)c2ccccc2C3=O)c1`, for which the growth is 105% (inactive).
Take `CC(=O)Cc1nsc(NC(=O)c2cc(-c3cc(Cl)cc(Cl)c3)oc2C)n1`: the growth was 96.5% (inactive).
In the case of `O=C(/C(=C\c1ccc([N+](=O)[O-])cc1)S(=O)Cc1ccc(Cl)cc1)c1ccc(Cl)cc1` (centres undefined), the growth was 59.4% (inactive).
On to `O=S(=O)(NCCCNc1nccc(-c2c(-c3ccc(F)c(O)c3)nc3occn23)n1)c1ccccc1`, for which the growth was 84.3% (inactive).
Take `Cc1cs/c(=N\NC(=O)c2cc(-c3cc4ccccc4o3)nn2-c2ccccc2)n1-c1ccccc1`: the growth was 109% (inactive).
For `OCc1c(-c2ccccc2)nc2sccn12` the value was 130% (inactive); for `CC[C@]12C=CCN3CC[C@@]4(c5ccc(OC)cc5N(C)[C@H]4[C@@](O)(C(=O)OC)[C@@H]1OC(=O)CCC(=O)N[C@H](Cc1c[nH]c4ccccc14)C(=O)OC)[C@@H]32`, -25% [100 µM] (active).
For `COc1cc(-c2csc(NC(=O)Nc3cccc(C(F)(F)F)c3)n2)cc(OC)c1OC` the value was 44.6% (inactive); for `COc1cc2nc(Cl)nc(NCCO)c2cc1OC`, 104% (inactive); for `N#Cc1cccc(NC(=O)c2oc3ccccc3c2-c2cnn(-c3ccccc3)c2)c1`, -22.2% [50 µM] (active).
Take `C=C1c2c(C)nn(-c3ccc(OC)cc3)c2N(C)C23C[C@@H]1C1(C)c4c(C)nn(-c5ccc(OC)cc5)c4N(C)C(C)(C[C@H]12)C3` (some centres undefined): the growth is -2.21% (active).
For `C/C(=C\C(=N\N=C(N)N)c1ccc(Cl)cc1)c1ccc(Cl)cc1`, the growth is -68% (active).
`CCN1Cc2c(/C=C/c3ccccc3)nc3ccc(OC)cc3c2N(c2cccc(Cl)c2)C1`: the growth was 23.6% (inactive).
`ClCCn1c(CCl)nc2ccc(Cl)cc21`: the growth is -69% (active).
For `COc1ccc(Br)c2c1C(=O)CC2` the value was 151% (inactive); for `CCC1S/C(=N\N=C(/C)c2ccc[nH]2)N(c2ccccc2)C1=O` (centres undefined), -63.7% (active).
For `O=C(Nc1cccc(Cl)c1)OCC(COC(=O)Nc1cccc(Cl)c1)(COC(=O)Nc1cccc(Cl)c1)[N+](=O)[O-]` the value was 45% (inactive); for `O=C(CCl)N(C1CCCCC1)C1CCCCC1`, 104% (inactive).
Under `O=C(O)CCCCc1ccc([N+](=O)[O-])cc1` stands 74.8% (inactive) and 93.9% (inactive); under `CCOC(=O)N/N=C/c1ccc(OC)c(OC)c1`, 108% (inactive); under `COCCNCC(O)Cn1c2ccc(Cl)cc2c2cc(Cl)ccc21` (centres undefined), -42.6% (active).
Take `Cc1nn(-c2ccccc2)c2nc3nc4c(c(N)c3c(-c3ccc(Cl)cc3)c12)CCCC4`: the growth is 104% (inactive).
In the case of `Cn1cnc([N+](=O)[O-])c1Sc1ncnc2nc[nH]c12`, the growth is 73.5% (inactive) and 91.7% (inactive).
For `O=C(C[n+]1ccccc1)c1ccc2ccccc2c1` the value was 101% (inactive); for `CC/C=C\C[C@H](O)C/C=C1/C(=O)C(Cl)=C[C@@H]1C/C=C\CCCC(=O)O`, 19.4% (inactive); for `Cc1ccc(NC2=C(Cl)C(=O)c3nc(C)ccc3C2=O)cc1`, -10.8% (active).
Under `COc1cc2nc(Cl)nc(Nc3ccc(S(=O)(=O)Nc4nccs4)cc3)c2cc1OC` stands 102% (inactive); under `COc1ccc(C2=Cn3c(CCC(=O)c4nc5ccccc5[nH]4)nnc3SC2)cc1`, 95.6% (inactive).
On to `COc1cc([C@@H]2c3cc4c(cc3[C@H](O)[C@H]3COC(=O)[C@@H]23)OCO4)cc(OC)c1OC`, for which the growth was -34.9% (active) and -61% (active).
As for `O=C(CN1CCOCC1)Nc1ccc(-c2nc3ccccc3s2)cc1`, the growth was 101% (inactive).
Regarding `COc1ccc(-c2nc(SCC(=O)Nc3nc(-c4ccccc4)cs3)[nH]c(=O)c2C#N)cc1`, the growth is 92% (inactive).
Take `COc1cccc(C2=NN3C(C2)c2cc(Br)cc(OC)c2OC32CCN(Cc3ccccc3)CC2)c1` (centres undefined): the growth was 103% (inactive).
